Reference: PubChem BioAssay AID493231 (Broad Institute, 2011)
Results with a measured potency or affinity are listed apart.

Each compound was assayed against Acyl-homoserine lactone acylase PvdQ (Pseudomonas aeruginosa (strain ATCC 15692 / DSM 22644 / CIP 104116 / JCM 14847 / LMG 12228 / 1C / PRS 101 / PAO1)) (UniProt Q9I194) (assay: PvdQ acylase enzyme activity blockers – biochemical, fluorescence, plate reader and imaging, cherry-picks, dose response (AID 493231;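 also: 0% = neutral control wells and -100% = reference inhibitor wells; more negative values mean stronger inhibition of the acylase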)). Conditions: purified PvdQ acylase, fluorogenic substrate; series mostly up to 10 µM; activity change, negative = inhibition: at the top concentration; call rule not given here.
Acyl-homoserine lactone acylase PvdQ (Pseudomonas aeruginosa (strain ATCC 15692 / DSM 22644 / CIP 104116 / JCM 14847 / LMG 12228 / 1C / PRS 101 / PAO1)), sequence (Q9I194 whole entry, looked up): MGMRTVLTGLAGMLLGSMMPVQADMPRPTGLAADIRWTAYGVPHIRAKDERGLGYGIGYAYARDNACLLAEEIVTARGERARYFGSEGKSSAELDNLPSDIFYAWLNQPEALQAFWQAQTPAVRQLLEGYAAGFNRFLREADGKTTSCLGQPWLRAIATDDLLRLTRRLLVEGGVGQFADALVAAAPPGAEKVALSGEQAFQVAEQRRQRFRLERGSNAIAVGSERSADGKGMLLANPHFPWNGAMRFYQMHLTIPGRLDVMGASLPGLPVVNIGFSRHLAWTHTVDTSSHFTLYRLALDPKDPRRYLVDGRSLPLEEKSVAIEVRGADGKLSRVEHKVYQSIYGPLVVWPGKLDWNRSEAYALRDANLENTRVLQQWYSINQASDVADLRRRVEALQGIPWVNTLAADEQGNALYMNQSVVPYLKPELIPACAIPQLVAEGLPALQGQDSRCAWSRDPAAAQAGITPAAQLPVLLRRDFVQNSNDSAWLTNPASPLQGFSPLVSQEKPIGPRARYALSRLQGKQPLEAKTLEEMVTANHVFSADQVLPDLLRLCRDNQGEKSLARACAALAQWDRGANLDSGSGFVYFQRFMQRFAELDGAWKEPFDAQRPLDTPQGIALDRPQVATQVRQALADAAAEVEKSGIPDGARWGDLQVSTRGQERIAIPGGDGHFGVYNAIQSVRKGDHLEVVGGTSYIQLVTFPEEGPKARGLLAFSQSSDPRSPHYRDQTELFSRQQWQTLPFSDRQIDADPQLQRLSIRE

Activity change, negative = inhibition, inactive:
Cc1ccc2nc(-c3ccc(O)cc3)oc2c1 4.15 unspecified
CCC(=O)N1N=C(c2ccc(C)o2)CC1c1ccc(N(C)C)cc1 (stereo unspecified) 4.82 unspecified
Cc1ccc(O)c(NC(=S)NC(=O)/C=C/c2ccco2)c1 9.83 unspecified
COC(=O)CNC(c1ccccc1)c1cc(C)ccc1NS(=O)(=O)c1ccc(C)cc1 (stereo unspecified) -4.14 unspecified
Cc1ccc(-c2nc(CN(C)Cc3cccc4cnccc34)c(C)o2)s1 -7.83 unspecified
Cc1ccc(-n2c(C)cn(C(=O)c3ccccc3)c2=S)cc1 8.55 unspecified
CS(=O)(=O)N(CC(=O)Nc1ccccc1C(=O)N1CCOCC1)c1ccccc1 13.9 unspecified
O=C(CCc1c[nH]c2ccccc12)N/N=C/c1ccc2c(c1)OCO2 13.2 unspecified
CC1=C(C(=O)Nc2ccccc2)C(c2coc3ccccc3c2=O)C2=C(CCCC2=O)N1 (stereo unspecified) 7.59 unspecified
COCC(=O)Oc1c(S(=O)(=O)c2ccc(C)cc2)c(C)nn1-c1ccccc1 2.79 unspecified
CN(c1ccc(C(=O)Nc2ccc3c(c2)OCCO3)cc1)S(C)(=O)=O -1.33 unspecified
COc1ccc(CCNC(=O)/C(C#N)=C/c2ccc(OCC(=O)NCC3CCCO3)cc2)cc1OC (stereo unspecified) 10.4 unspecified
Cc1ccc2nc(-c3ccc(NS(=O)(=O)c4ccc(F)cc4)cc3)sc2c1 30.7 unspecified
COC(=O)C1CCN(C2CC(=O)N(c3cc(C)cc(C)c3)C2=O)CC1 (stereo unspecified) -1.56 unspecified
COCC(=O)N1CCC(Oc2ccc(C(=O)NCCc3ccncc3)cc2)CC1 -8 unspecified
NC(=O)c1ncn([C@@H]2O[C@H](CNCc3ccc(-c4cc(C(F)(F)F)ccc4Cl)o3)[C@@H](O)[C@H]2O)n1 10.7 unspecified
